# Source: ChEMBL document CHEMBL5308504, “Tm Shift (DSF) assay results for EUbOPEN Chemogenomics Library” (2023)
# Several values for one entry are separate records, joined by “and”; a condition that tells them apart may be missing. Identical values can stand only once.
# Columns and labels:
# Details in all cases: Compound concentration 20.0 uM, Protein concentration 2.0 uM, Result type QC Liability
# [1] = target: Tyrosine-protein kinase ABL1 (Homo sapiens) (UniProt P00519)
# [2] = target: Cyclin-dependent kinase 2 (Homo sapiens) (UniProt P24941)
# [3] = target: Casein kinase I isoform delta (Homo sapiens) (UniProt P48730)
# [4] = target: Glycogen synthase kinase-3 beta (Homo sapiens) (UniProt P49841)
# [5] = target: Mitogen-activated protein kinase 1 (Homo sapiens) (UniProt P28482)
# [6] = target: T1, Aurora kinase A (Homo sapiens) (UniProt O14965)
# T1 sequence (whole entry): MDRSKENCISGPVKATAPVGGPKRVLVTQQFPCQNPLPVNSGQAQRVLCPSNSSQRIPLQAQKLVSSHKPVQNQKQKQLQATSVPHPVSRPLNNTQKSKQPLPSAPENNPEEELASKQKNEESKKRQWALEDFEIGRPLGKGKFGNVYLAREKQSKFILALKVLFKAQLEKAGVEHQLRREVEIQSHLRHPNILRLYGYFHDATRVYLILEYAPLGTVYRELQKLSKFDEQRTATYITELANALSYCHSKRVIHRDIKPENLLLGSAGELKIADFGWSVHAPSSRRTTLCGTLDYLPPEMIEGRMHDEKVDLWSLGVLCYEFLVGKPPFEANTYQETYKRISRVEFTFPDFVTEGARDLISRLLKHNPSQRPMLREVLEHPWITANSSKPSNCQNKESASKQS
# Chain of Mitogen-activated protein kinase 1 (Homo sapiens) (P28482 whole entry): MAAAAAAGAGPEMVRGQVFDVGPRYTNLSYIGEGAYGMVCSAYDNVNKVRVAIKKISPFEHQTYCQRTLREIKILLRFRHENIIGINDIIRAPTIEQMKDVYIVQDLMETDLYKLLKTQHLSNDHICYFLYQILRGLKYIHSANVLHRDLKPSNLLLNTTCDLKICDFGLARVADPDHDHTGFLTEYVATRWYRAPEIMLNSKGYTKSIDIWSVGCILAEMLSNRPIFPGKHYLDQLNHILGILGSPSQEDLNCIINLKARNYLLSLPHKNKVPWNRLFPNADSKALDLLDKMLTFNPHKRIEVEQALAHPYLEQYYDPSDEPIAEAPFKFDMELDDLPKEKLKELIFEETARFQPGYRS
# Chain of Glycogen synthase kinase-3 beta (Homo sapiens) (P49841 whole entry, looked up): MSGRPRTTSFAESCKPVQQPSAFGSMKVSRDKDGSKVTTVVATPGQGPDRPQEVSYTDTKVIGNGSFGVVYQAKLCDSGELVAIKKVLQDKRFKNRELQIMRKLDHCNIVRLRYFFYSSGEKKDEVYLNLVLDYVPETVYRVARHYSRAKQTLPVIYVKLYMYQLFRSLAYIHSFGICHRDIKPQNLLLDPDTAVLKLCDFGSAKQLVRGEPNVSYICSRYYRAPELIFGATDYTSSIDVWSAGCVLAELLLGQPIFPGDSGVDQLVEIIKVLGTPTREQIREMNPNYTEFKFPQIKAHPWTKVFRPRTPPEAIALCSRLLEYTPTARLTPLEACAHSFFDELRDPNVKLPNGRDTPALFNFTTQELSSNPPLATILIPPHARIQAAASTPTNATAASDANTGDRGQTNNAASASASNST
# Chain of Tyrosine-protein kinase ABL1 (Homo sapiens) (P00519 whole entry): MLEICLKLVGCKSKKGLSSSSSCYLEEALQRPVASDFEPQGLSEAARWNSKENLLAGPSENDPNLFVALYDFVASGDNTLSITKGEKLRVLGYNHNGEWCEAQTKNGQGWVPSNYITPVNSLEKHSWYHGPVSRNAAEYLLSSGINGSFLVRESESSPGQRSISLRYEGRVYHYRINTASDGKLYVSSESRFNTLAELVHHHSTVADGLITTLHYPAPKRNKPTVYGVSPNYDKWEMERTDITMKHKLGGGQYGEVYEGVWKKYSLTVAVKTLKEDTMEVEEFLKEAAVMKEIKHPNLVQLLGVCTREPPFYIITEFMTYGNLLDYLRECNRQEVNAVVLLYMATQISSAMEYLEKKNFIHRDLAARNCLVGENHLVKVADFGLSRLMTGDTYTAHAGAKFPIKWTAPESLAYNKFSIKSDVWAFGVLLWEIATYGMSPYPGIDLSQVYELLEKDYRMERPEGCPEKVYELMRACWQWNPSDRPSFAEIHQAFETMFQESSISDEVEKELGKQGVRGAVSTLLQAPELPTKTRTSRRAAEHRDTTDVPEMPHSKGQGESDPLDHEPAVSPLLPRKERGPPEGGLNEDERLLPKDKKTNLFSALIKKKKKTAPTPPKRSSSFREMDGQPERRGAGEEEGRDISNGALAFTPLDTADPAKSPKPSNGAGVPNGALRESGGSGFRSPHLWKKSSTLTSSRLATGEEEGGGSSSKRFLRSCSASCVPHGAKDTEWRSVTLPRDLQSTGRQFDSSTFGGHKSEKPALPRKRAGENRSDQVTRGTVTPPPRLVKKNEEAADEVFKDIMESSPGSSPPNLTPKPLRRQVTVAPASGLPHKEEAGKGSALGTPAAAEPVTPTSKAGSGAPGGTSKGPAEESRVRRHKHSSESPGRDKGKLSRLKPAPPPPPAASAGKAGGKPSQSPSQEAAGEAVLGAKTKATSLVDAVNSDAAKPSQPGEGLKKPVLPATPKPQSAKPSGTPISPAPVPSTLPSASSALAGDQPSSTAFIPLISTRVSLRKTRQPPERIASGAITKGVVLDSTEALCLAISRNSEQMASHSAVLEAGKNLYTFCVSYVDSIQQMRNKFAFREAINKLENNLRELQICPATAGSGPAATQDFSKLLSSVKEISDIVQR
# Chain of Casein kinase I isoform delta (Homo sapiens) (P48730 whole entry, looked up, canonical isoform): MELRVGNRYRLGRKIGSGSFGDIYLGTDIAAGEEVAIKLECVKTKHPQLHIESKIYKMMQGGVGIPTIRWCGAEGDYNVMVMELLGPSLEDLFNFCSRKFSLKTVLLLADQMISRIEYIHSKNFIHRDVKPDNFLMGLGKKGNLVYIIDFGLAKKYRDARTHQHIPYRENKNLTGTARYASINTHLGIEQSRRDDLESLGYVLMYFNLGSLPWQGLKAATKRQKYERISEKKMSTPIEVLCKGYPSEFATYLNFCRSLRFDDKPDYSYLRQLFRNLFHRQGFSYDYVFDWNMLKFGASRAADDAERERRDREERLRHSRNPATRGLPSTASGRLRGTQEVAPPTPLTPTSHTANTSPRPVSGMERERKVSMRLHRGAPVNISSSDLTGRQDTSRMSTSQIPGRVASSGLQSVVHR
Compound,ΔTm [1],ΔTm [2],ΔTm [3],ΔTm [4],ΔTm [5],ΔTm [6]
COc1cc(F)ccc1-c1cc(Nc2cc(CS(C)(=N)=O)ccn2)ncc1F (stereo unspecified),5.35 °C,5.7 °C,1.19 °C,11 °C,0.27 °C,6.53 °C
Cc1nc2ccc(Cl)cc2c(-c2ccccc2)c1CC(=O)O,0.63 °C,0.84 °C,0.35 °C,0.14 °C,0.28 °C,0.17 °C
CCCCC[C@@](C)(O)/C=C/[C@H]1C(=O)CC(O)C1C/C=C\CCCC(=O)O (stereo partly specified),-0.65 °C,0.16 °C,-0.52 °C,0.15 °C,-0.04 °C,-0.74 °C
CC1CNCCc2c1nc1ccnn1c2N1CC(C(=O)N2CCC(C)(C)C2)C1 (stereo unspecified),0.04 °C,0.37 °C,0.46 °C,-0.58 °C,0.2 °C,-0.21 °C
CN(C)[C@H]1CCN(c2cc(C(F)(F)F)c(C#N)c(Nc3cccc(CCC(=O)O)c3)n2)C1,-0.06 °C,0.28 °C,0.14 °C,0.08 °C,0.58 °C,0.51 °C
CCc1nc(-c2cccc(C)c2)c(-c2ccnc(NC(=O)c3ccccc3)c2)s1,1.26 °C,-1.36 °C,4.93 °C,-1.07 °C,-0.25 °C,-1.25 °C
CCN(C)S(=O)(=O)Nc1cccc(-c2ccc3c(NC(=O)C4CC4)n[nH]c3c2)c1,4.16 °C,3.52 °C,0.06 °C,3.82 °C,0.42 °C,4.06 °C
COc1cccc(-c2c(C)c(Cc3c(F)cccc3C(F)(F)F)c3n(c2=O)[C@@H]([C@@H](N)c2ccccc2)CS3)c1F,-0.84 °C,-0.89 °C,-2.7 °C,-0.72 °C,-2.02 °C,-0.62 °C
COc1cc(C(N)=O)nc(-c2cccc(C#C[C@]3(O)CCN(C)C3=O)c2)c1,-0.11 °C,1.02 °C,-0.06 °C,0.79 °C,0.3 °C,1.62 °C
CC(C)(O)CNC(=O)N1C(=O)N(c2cccc(C(F)(F)F)c2)C2=C(C(=O)CC2)[C@H]1c1ccc(C#N)cc1,0.05 °C,0.79 °C,0.12 °C,0.33 °C,-0.03 °C,0.08 °C
O=C(Nc1ccnc(NC(=O)C2CC2)c1)c1c(Cl)cccc1Cl,5.46 °C,6.9 °C,0.54 °C,6.06 °C,0.23 °C,4.28 °C
Cc1n[nH]c2ncc(C(=O)N3CCC[C@H]3c3ccc(Cl)cc3)cc12,0.42 °C,0.82 °C,0.12 °C,7.82 °C,0.69 °C,0.03 °C
COc1cc(N2CCN(C)CC2)ccc1Nc1ncc2c(n1)N(C)c1ccccc1C(=O)N2CC(F)(F)F,0.67 °C,-0.65 °C,0.47 °C,-0.83 °C,0.11 °C,0.18 °C
COC(=O)c1ccc2c(c1)NC(=O)/C2=C(\Nc1ccc(-c2nccn2C)cc1)c1ccccc1,3.43 °C,0.27 °C,-0.5 °C,1.96 °C,-6.31 °C,-1.46 °C
COC(=O)c1sccc1S(=O)(=O)Nc1ccc(Nc2ccccc2)cc1OC,0.48 °C,0.72 °C,0.45 °C,-0.37 °C,-2.78 °C,-2.34 °C
Nc1ncnc2[nH]c(-c3ccccc3)nc12,3.48 °C,0.92 °C,0.73 °C,1.04 °C,0.38 °C,0.6 °C
CN(C)C(=O)Cn1cc(-c2nc([C@@](C)(c3ccc(-c4cnc(N)nc4)cc3)C3CC3)no2)cn1,1.32 °C,0.32 °C,0.5 °C,-0.36 °C,0.32 °C,2.6 °C
CCC(F)(F)c1cc(N2CCC(S(C)(=O)=O)CC2)nc2sc(C(N)=O)c(N)c12,0.45 °C and 1.08 °C and 2.55 °C,0.38 °C and 0.74 °C and 0.49 °C,1.03 °C and 1.35 °C and 2.12 °C,0.35 °C and -0.21 °C and 1.09 °C,0.45 °C and 0.46 °C and 0.62 °C,0.98 °C and 0.42 °C and 1.33 °C
CCOC(=O)CS(=O)(=O)c1ccc([C@@H](CO)NC(=O)c2cc3c(Cl)c(Cl)c(C)cc3n2C)cc1,-1.39 °C,0.21 °C,1.93 °C,-1.8 °C,0.66 °C,-4.67 °C
CNC(=O)c1c(F)cccc1Nc1nc(Nc2cc3c(cc2OC)CCN3C(=O)CN(C)C)nc2[nH]ccc12,-0.29 °C,0.06 °C,1.14 °C,-0.64 °C,1 °C,0.07 °C
Cc1ccc(C(=O)Nc2cc(N3CCN(C)CC3)cc(C(F)(F)F)c2)cc1-n1cc(-c2cnn(C)c2C)nn1,12.9 °C,0.76 °C,1.19 °C,-0.67 °C,0.45 °C,0.76 °C
CN1CCC(C#N)(NC(=O)[C@@H](NC(=O)N2CCOCC2)C(C)(C)C)CC1,-0.07 °C,0.23 °C,0.3 °C,-0.75 °C,0.52 °C,-0.18 °C
O=C1Nc2ccc(C(=O)c3ccco3)cc2C1=Cc1cc(Cl)c(O)c(Cl)c1,4.46 °C,0.67 °C,3.71 °C,5.93 °C,0.54 °C,5.03 °C
CC(C)(C#Cc1ccc(NC(=O)COc2ccccc2C(=O)c2ccccc2)c(Cl)c1)C(=O)O,0.32 °C,-1.47 °C,-0.18 °C,0 °C,-0.94 °C,0.27 °C
CC#CCC(C)[C@H](O)/C=C/[C@@H]1[C@H]2C/C(=C/CCCC(=O)O)C[C@H]2C[C@H]1O (stereo partly specified),-0.29 °C,0.41 °C,0.31 °C,-0.77 °C,0.12 °C,-0.07 °C
CCCS(=O)(=O)Nc1ccc(F)c(Nc2ncnc3cnc(-n4cnc(C)c4)nc23)c1F,1.19 °C,1.1 °C,0.17 °C,0.89 °C,0.39 °C,-0.24 °C
